This is an account of results in PubChem BioAssay (EPA / NIEHS).

Values joined by “and” are separate entries in the source; they are usually repeats but may differ in a detail not shown here. Equal values may be shown once. Inconclusive results are not listed. Active and inactive are the calls of the source. How the source made its calls: active means hit-call score of the fitted dose curve at least 0.9, where 1 is the maximum; inconclusive means response in the unintended direction; inactive means score below 0.9.

The test deals with Nuclear receptor subfamily 4 group A member 2 (Homo sapiens) (UniProt P43354). The test is described as follows: ATG_NURR1_TRANS: Attagene TRANS-FACTORIAL HepG2 Assay for human Nuclear Receptor Related Protein 1 (NURR1) (AID 2282985). Conditions: HepG2 Attagene TRANS reporter, mRNA readout. As to the method: ATG_TRANS is a cell-based, multiplexed-readout assay that uses HepG2, a human liver cell line, with measurements taken at 24 hours after chemical dosing in a 24-well plate.ATG_NURR1_TRANS is one of 30 assay component(s) measured or calculated from the ATG_TRANS assay. It is designed to make measurements of mRNA induction, a form of inducible reporter, as detected with fluorescence intensity signals by Reverse transcription polymerase chain reaction (RT-PCR) and Capillary electrophoresis technology.Data from the assay component ATG_NURR1_TRANS was analyzed into 1 assay endpoint. This assay endpoint, ATG_NURR1_TRANS, was analyzed in the positive analysis fitting direction relative to DMSO as the negative control and baseline of activity. Using a type of inducible reporter, measures of mRNA for gain-of-signal activity can be used to understand the reporter gene at the transcription factor-level as they relate to the gene NR4A2. Furthermore, this assay endpoint can be referred to as a primary readout, because this assay has produced multiple assay endpoints where this one serves a reporter gene function. To generalize the intended target to other relatable targets, this assay endpoint is annotated to the nuclear receptor intended target family, where the subfamily is orphan.
Sequence of Nuclear receptor subfamily 4 group A member 2 (Homo sapiens) (P43354 whole entry, looked up): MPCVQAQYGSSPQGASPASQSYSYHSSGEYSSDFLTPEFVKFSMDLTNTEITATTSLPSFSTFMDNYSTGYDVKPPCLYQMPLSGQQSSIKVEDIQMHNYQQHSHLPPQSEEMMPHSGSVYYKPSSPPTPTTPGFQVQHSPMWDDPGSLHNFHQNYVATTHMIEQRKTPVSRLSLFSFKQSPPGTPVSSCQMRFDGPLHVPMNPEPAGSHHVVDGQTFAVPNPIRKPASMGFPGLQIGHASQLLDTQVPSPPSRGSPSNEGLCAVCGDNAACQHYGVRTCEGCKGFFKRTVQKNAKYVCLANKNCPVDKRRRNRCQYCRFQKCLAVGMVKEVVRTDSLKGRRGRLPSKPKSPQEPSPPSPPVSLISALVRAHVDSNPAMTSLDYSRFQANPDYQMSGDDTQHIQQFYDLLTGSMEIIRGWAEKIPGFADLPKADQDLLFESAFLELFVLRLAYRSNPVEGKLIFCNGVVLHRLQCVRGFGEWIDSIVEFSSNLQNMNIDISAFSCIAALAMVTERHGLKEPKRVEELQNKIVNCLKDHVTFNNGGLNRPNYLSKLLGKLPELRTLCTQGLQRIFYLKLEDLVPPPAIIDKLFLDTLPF
Human liver HepG2 cells are transiently transfected with multiple reporter transcription units (MRTUs) in 6-well plates using FuGene 6 reagent (Roche; 3 ml FuGene/1 mg DNA). The MRTU constructs are regulated by a cis-regulating element (promoter). […] A major difference between the CIS and TRANS system is that in CIS activities of endogenous TFs are measured, whereas the TRANS assay evaluates changes in activities of exogenous, chimeric NR-Gal4 proteins. […] At the end of 24 hour incubation, total RNA was isolated using TriZol reagent (Invitrogen). The isolated RNA is then reverse-transcribed using oligo(dT) primer and Mo-MLV reverse transcriptase (Invitrogen) with DNAse I (Ambion) treatment for 30 min. The one-tenth of the produced cDNA was amplified by PCR using Taq DNA polymerase (Invitrogen) and two reporter sequence-specific primers. The PCR products were fluorescently labeled by primer extension with 6-arboxyfluorescein (6-FAM) 5'-labeled reporter sequence-specific primer (2 min at 95 C, 20 s at 68 C and 10 min at 72 C) and these products were digested with 5U of HpaI (New England Biolabs) for 2h at 37 C. The fragments were purified using Qiaquick PCR columns (Qiagen), analyzed on an ABI 3130xL genetic analyzer (Applied Biosystems) with peak positions identified by using a set of X-rhodamine (ROX)-labeled MapMarker1000 molecular weight standards (BioVentures). The raw capillary electrophoresis data was processed using Attagraph software (Attagene).
Consider `O=C(/C=C/c1ccc(O)cc1)CC(=O)/C=C/c1ccc(O)cc1`, for which the outcome was inactive.

As to `O=[N+]([O-])c1ccc(O)cc1`, the compound was called inactive.

For `O=c1c(-c2ccc(O)cc2)coc2cc(O)ccc12`, the call was inactive. Consider `Cc1ccc(S(=O)(=O)O)c(C)c1`, for which the call was inactive. Regarding `FC(F)(I)C(F)(F)C(F)(F)C(F)(F)C(F)(F)C(F)(F)I`, the AC50 (usually the concentration giving half of the maximal activity seen) is 20.8 µM (active). For the compound `Cc1cc(CCN2CCN(c3nsc4ccccc34)CC2)cc2c1NC(=O)CC2(C)C`, the call was inactive. The same measure, in the same setting: then `CCCCC(CC)COC(=O)CCCCC(=O)OCC(CC)CCCC` (stereo not given), with “inactive”. With `CN(C)C=O`, the AC50 was 7.38 µM (active). For `CCC(C)(C)C1CCC(O)CC1` (stereo not given), the call was inactive.

As for `O=C1OC2(c3ccccc31)c1cc(Br)c(O)c(Br)c1Oc1c2cc(Br)c(O)c1Br`, the compound was classed as inactive. For the compound `C#C[C@]1(O)CC[C@H]2[C@@H]3CCC4=CC(=O)CC[C@@H]4[C@H]3CC[C@@]21C`, the outcome was inactive.

As to `CC[C@H](c1ccc(O)cc1)[C@@H](CC)c1ccc(O)cc1`, the compound was called inactive. The same measure, in the same setting: then `CCCCC[C@H](O)CC(=O)CCc1ccc(O)c(OC)c1`, with “inactive”. Regarding `CC(C)(C)c1cccc(C(C)(C)C)c1O`, the result was inactive. On to `NCC(F)(F)C(F)(F)C(F)(F)C(F)(F)C(F)(F)C(F)(F)C(F)(F)F`, for which the result was inactive. On to `CN1CCN(c2ccccc2/C=C2\SCCN(c3ccc(Cl)c(Cl)c3)C2=O)CC1`, for which the compound was called inactive. In the case of `C=C(C)C(=O)OCCC(F)(F)C(F)(F)C(F)(F)C(F)(F)C(F)(F)C(F)(F)F`, the compound was classed as inactive.

Regarding `O=C(O)c1ccccc1C(c1ccc(O)cc1)c1ccc(O)cc1`, the compound was called inactive. Take `CC#C[C@]1(O)CC[C@H]2[C@@H]3CCC4=CC(=O)CCC4=C3[C@@H](c3ccc(N(C)C)cc3)C[C@@]21C`: the result was inactive. On the same count and under the same terms, then `CCc1nn(C2CCCCC2)c2cc(C3(C#N)CCC(C(=O)O)CC3)ccc12` (stereo not given), with “inactive”. Turning to `O=C(O)Cc1cc(I)c(Oc2cc(I)c(O)c(I)c2)c(I)c1`, the AC50 was 23.6 µM (active). Consider `CCCCCCC(=O)O`, for which the call was inactive. For `CCCCCCCCCCCCc1ccccc1S(=O)(=O)O`, the result was inactive. As for `CC(C)(C)c1cc(C(C)(C)C)c(O)c(C(C)(C)C)c1`, the AC50 is 431 nM (active) and 1.32 µM (active). For the compound `CCN(CC)CCNc1ccc(CNC=O)c2sc3ccc(OC)cc3c(=O)c12`, the AC50 is 0.771 µM (active). As to `CC(=O)CC(C)(C)O`, the outcome was inactive. As to `Cc1oc(-c2ccccc2)nc1CCOc1ccc(C[C@H](Nc2ccccc2C(=O)c2ccccc2)C(=O)O)cc1`, the AC50 was 19.9 µM (active).

`CCCCCCCCOC(=O)CCCCCCCCC(=O)OCCCCCCCC`: the compound was called inactive. On to `OC1CCC(C2CCCCC2)CC1` (stereo not given), for which the call was inactive.

Take `CCCCCCCC(=O)O`: the compound was classed as inactive. For the compound `CCC(=C(c1ccc(O)cc1)c1ccc(OCCN(C)C)cc1)c1ccccc1`, the compound was called inactive. On to `NC(=O)N(O)[C@@H]1C=C[C@H](Oc2cccc(Oc3ccc(F)cc3)c2)C1`, for which the result was inactive. As for `C[C@@H]1C[C@H]2[C@@H]3CCC4=CC(=O)C=C[C@]4(C)[C@@]3(F)[C@@H](O)C[C@]2(C)[C@@]1(O)C(=O)COP(=O)(O)O`, the result was inactive. As for `CC[C@H](C)[C@@H](C(=O)O)n1sc2ccccc2c1=O`, the compound was called inactive.

For the compound `Oc1cccc(O)c1`, the compound was called inactive. Consider `CCCOc1sc(C(=O)N2CCC(c3cc(CN)ccc3F)CC2)c(C)c1Br`, for which the compound was classed as inactive. Regarding `CCCCCCCCCCCCCC[N+](C)(C)C`, the half-maximal activity concentration (AC50) was 26.9 µM (active). As for `CC(C)(C)c1ccc(O)c(C(C)(C)C)c1`, the AC50 is 9.6 µM (active).

As to `OCCC(F)(F)C(F)(F)C(F)(F)C(F)(F)C(F)(F)C(F)(F)F`, the compound was called inactive. Consider `ClC1=C(Cl)C(Cl)(Cl)C(Cl)=C1Cl`, for which the result was inactive.
